# Data reported in PubChem BioAssay (NCI).
# The panel holds about 83,000 compounds, 20% with a hit somewhere; the sample as a whole holds those more often.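 Compound tested at a single concentration for 48 hours in 96-well plates; a percent growth value below 10 was scored as active.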 A number with no mark means an inactive call. Activity calls are given as the source filed them.
# Legend:
# Experiment in all cases: NCI-60 one-dose screen, 48 h (100 = growth as untreated, 0 = no growth, -100 = all killed)
# HCT-15 colon = conditions: 10 µM unless noted
# HT29 colon = conditions: 10 µM unless noted
# SNB-75 CNS = conditions: 10 µM unless noted
# SNB-19 CNS = conditions: 10 µM unless noted
# U251 CNS = conditions: 10 µM unless noted
# PC-3 prostate = conditions: 10 µM unless noted
# SK-MEL-5 melanoma = conditions: 10 µM unless noted
# UACC-62 melanoma = conditions: 10 µM unless noted
# SK-MEL-28 melanoma = conditions: 10 µM unless noted
# LOX IMVI melanoma = conditions: 10 µM
Compound,growth (HCT-15 colon),growth (HT29 colon),growth (SNB-75 CNS),growth (SNB-19 CNS),growth (U251 CNS),growth (PC-3 prostate),growth (SK-MEL-5 melanoma),growth (UACC-62 melanoma),growth (SK-MEL-28 melanoma),growth (LOX IMVI melanoma)
O=C(Nc1ccccc1)c1ccco1,105%,100%,87%,107%,96.1%,100%,104%,104%,105%,–
CN(C)CCOC(=O)Nc1ccc(Cc2ccc(NC(=O)OCCN(C)C)cc2)cc1,63.1% [100 µM],14.5% [100 µM],89% [100 µM],99.6% [100 µM],69.4% [100 µM],60.5% [100 µM],54.8% [100 µM],1.99% [100 µM] (active),18.7% [100 µM],–
C1CCc2onc(-c3noc4c3CCCCC4)c2CC1,103%,103%,112%,98%,107%,102%,101%,102%,112%,–
CN(CCCN(C)CCC1CCCCC1)CCC1CCCCC1,8.41% (active),3.68% (active),-0.933% (active),77.3%,11.1%,43.2%,-100% (active),–,-84.9% (active),-4.45% (active)
CCNc1ncnc2[nH]ncc12,102%,108%,88.9%,104%,101%,94.6%,101%,–,111%,98%
Nc1cc2c(cc1Cl)C(=O)c1ccccc1C2=O,70.6%,83.8%,30.9%,36.2%,-34.1% (active),72.5%,91.9%,73.2%,101%,–
COC(=O)C1(CC(C)=O)NC(=S)NC(=O)C1C#N (configuration not stated),106%,104%,112%,98.4%,109%,119%,100%,103%,118%,–
Nc1ncnc(Nc2ccccc2)n1,103%,108%,104%,109%,111%,101%,104%,115%,107%,–
COc1cc(OC)c2cc(C(=O)c3ccc(C#N)cc3)c(=O)oc2c1,105%,104%,85.5%,88.5%,105%,107%,97.6%,91.8%,99.5%,–
CN(C)c1ccc(/C=C/C(=O)c2ccc(NC(N)=O)cc2)cc1,84.9%,95.2%,67.4%,80.1%,69%,98.4%,97.6%,92.2%,104%,–
CCCC(OC(C)=O)c1ccc2c(c1)OCO2 (configuration not stated),115%,103%,96.9%,105%,96%,102%,102%,102%,106%,–
CNc1ccccc1C(N)=O,101%,103%,91.8%,94.8%,92.8%,116%,101%,93.8%,107%,–
N#Cc1ccc(OC(=O)Nc2cc(Cl)cc(Cl)c2)cc1,3.2% [100 µM] (active),2.78% [100 µM] (active),-9.78% [100 µM] (active),15.4% [100 µM],4.68% [100 µM] (active),-9.43% [100 µM] (active),-94.3% [100 µM] (active),-33.1% [100 µM] (active),5.58% [100 µM] (active),–
Cc1c(Cl)cccc1NC(=S)NC(=O)c1ccccc1,92.6%,90.3%,90.5%,107%,84.9%,89.2%,90.1%,92.7%,102%,–
CCOC(=O)C(COS(C)(=O)=O)(COS(C)(=O)=O)C(=O)OCC,107%,108%,99.4%,106%,101%,98.5%,109%,103%,105%,–
c1ccc2c(NCCCN3CCN(CCCNc4c5ccccc5nc5ccccc45)CC3)c3ccccc3nc2c1,2.79% [100 µM] (active),-37.3% [100 µM] (active),-91% [100 µM] (active),-21.1% [100 µM] (active),-19.4% [100 µM] (active),-33.1% [100 µM] (active),-70.3% [100 µM] (active),-88.5% [100 µM] (active),-72.3% [100 µM] (active),–
CCOC(=O)C(=O)CC(=O)c1ccccc1,102%,103%,91.7%,100%,93.3%,89.4%,95%,93.3%,106%,–
O=C1C=CC(=O)C2=C1CCCC2,92.4%,109%,80.2%,92.7%,95.5%,82.7%,97.5%,85.5%,108%,–
O=C(Nc1cccc(Cl)c1)c1ccc(Cl)cc1Cl,96.3%,86.5%,84.7%,96.9%,90.7%,82.2%,96.1%,–,101%,98.5%
CCOC(=O)C(CCC#N)(CCC#N)C(=O)OCC,98.7%,111%,80.9%,100%,102%,97.6%,102%,103%,107%,–
OCC1CCC(O)C(CO)N1 (configuration not stated),94.1%,108%,70.2%,105%,100%,95%,108%,105%,96.3%,–
C/C(=N\O)c1ccccn1,102%,97.3%,96.9%,95.2%,88.8%,94.3%,105%,–,110%,99.1%
O=[N+]([O-])c1ccc(-c2nc(N(CCO)CCO)c3ccccc3n2)o1,-3.11% (active),-27.7% (active),-91.7% (active),-0.996% (active),7.6% (active),-0.975% (active),-99% (active),-71.6% (active),-64.8% (active),–
C/C(=N\Nc1ccc([N+](=O)[O-])cc1[N+](=O)[O-])c1ccc(Br)cc1,97.5%,92.2%,104%,97.8%,92.2%,91.2%,100%,–,107%,95.8%
CCCc1cccc(CCC)c1NC(=O)Nc1cc(Cl)cc(Cl)c1,113%,107%,108%,99.5%,101%,101%,94.3%,90%,103%,–
O=C(N/N=C\c1ccc(Cl)cc1Cl)c1ccncc1,102%,90.1%,77.4%,92.8%,92.7%,94%,98.9%,106%,103%,–
O=S(=O)(O)c1cccnc1,114%,117%,79.5%,96%,113%,102%,103%,–,114%,108%
CC(C)C(=O)OCCOc1ccc(C(C)(C)C)cc1,100%,93.1%,94.1%,98.8%,88.4%,91.6%,102%,–,110%,95.8%
